PubChem BioAssay AID1159580 (chemical genetic matrix, 2015)
“And” between values parts separate entries of the source, which are not always exact repeats. Identical values can stand only once. In all, about 5,500 compounds went through this assay and about 2,000 (36%) were called active. Roughly 18% stayed inconclusive and do not appear here. No stated cut-off is given here; in the data, active means normalized growth mostly below about 0.91 (no sharp cut-off); inconclusive means no clear call, values can overlap the other calls; inactive means mostly above about 0.92. The list shows a part of the results.

Experiment: chemical genetic growth profiling, strain panel (AID 1159580);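 further: tested at 20 µM; growth read once vehicle control cultures reached saturation at 30 °C; 1 = growth at the plate median or of vehicle wells; lower values mean less growth of the strain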
Settings: S. cerevisiae deletion strains, growth OD

Measured: normalized growth

Clc1ccc2c(c1)C(N1CCNCC1)=Nc1ccccc1O2
active: locus YAL021C, strain ccr4, hits give low values 0.829 | locus YAL026C, strain drs2, hits give low values 0.466 | locus YDR137W, strain rgp1, hits give low values 1.32 [resistant] | locus YFR010W, strain ubp6, hits give low values 0.88
inactive: locus YAL013W, strain DEP1, hits give low values 0.984 and 1.02 | locus YAL030W, strain snc1, hits give low values 0.978 | locus YAL040C, strain CLN3, hits give low values 1.01 | locus YBL061C, strain skt5, hits give low values 0.991 | locus YBR009C, strain hhf1, hits give low values 0.963 | locus YBR021W, strain FUR4, hits give low values 0.989 | locus YBR023C, strain chs3, hits give low values 0.969 | locus YBR171W, strain sec66, hits give low values 0.991 | locus YBR229C, strain ROT2, hits give low values 0.952 | locus YBR231C, strain swc5, hits give low values 0.994 | locus YBR279W, strain paf1, hits give low values 0.968 | locus YCL011C, strain gbp2, hits give low values 0.988 | locus YCL016C, strain dcc1, hits give low values 0.979 | locus YCL029C, strain bik1, hits give low values 0.986 | locus YCL069W, strain vba3, hits give low values 0.969 | locus YCR088W, strain abp1, hits give low values 0.994 | locus YDL005C, strain med2, hits give low values 0.994 | locus YDL035C, strain GPR1, hits give low values 0.972 | locus YDL040C, strain nat1, hits give low values 1.01 | locus YDL074C, strain BRE1, hits give low values 1.03 | locus YDL101C, strain DUN1, hits give low values 0.991 | locus YDL134C, strain PPH21, hits give low values 0.996 | locus YDL185W, strain tfp1, hits give low values 0.986 | locus YDL192W, strain arf1, hits give low values 0.99 | locus YDR001C, strain nth1, hits give low values 0.992 | locus YDR069C, strain doa4, hits give low values 0.901 | locus YDR101C, strain arx1, hits give low values 0.995 | locus YDR150W, strain NUM1, hits give low values 0.974 | locus YDR159W, strain sac3, hits give low values 0.984 | locus YDR162C, strain NBP2, hits give low values 0.988 | locus YDR195W, strain ref2 1.07 | locus YDR297W, strain sur2, hits give low values 0.992 | locus YDR318W, strain mcm21, hits give low values 0.993 | locus YDR334W, strain swr1, hits give low values 0.957 | locus YDR335W, strain msn5, hits give low values 0.975 | locus YDR388W, hits give low values 0.98 | locus YDR392W, strain spt3, hits give low values 1.06 | locus YDR502C, strain sam2, hits give low values 0.959 | locus YEL003W, strain gim4, hits give low values 0.996 | locus YEL037C, strain rad23, hits give low values 0.968 | locus YEL061C, strain CIN8 (second series), hits give low values 0.992 | locus YEL061C, strain CIN8, hits give low values 0.984 | locus YER002W, strain NOP16, hits give low values 0.998 | locus YER015W, strain faa2, hits give low values 0.983 | locus YER016W, strain bim1, hits give low values 0.993 | locus YER110C, hits give low values 0.978 | locus YER111C, strain swi4, hits give low values 0.984 | locus YER155C, strain BEM2 (second series), hits give low values 0.992 | locus YER155C, strain BEM2, hits give low values 1 | locus YER167W, strain BCK2, hits give low values 0.994 | locus YGL078C, strain dbp3, hits give low values 0.968 | locus YGL086W, strain mad1, hits give low values 0.986 | locus YGL167C, strain pmr1, hits give low values 0.974 | locus YGL173C, strain kem1, hits give low values 0.928 | locus YGL227W, strain vid30, hits give low values 0.985 | locus YGL240W, strain doc1, hits give low values 0.975 | locus YGL248W, strain PDE1, hits give low values 0.987 | locus YGL253W, strain hxk2, hits give low values 0.989 | locus YGR078C, strain PAC10, hits give low values 1 | locus YGR135W, strain pre9, hits give low values 0.98 | locus YGR229C, strain SMI1, hits give low values 0.937 | locus YGR252W, strain gcn5, hits give low values 0.915 | locus YHR013C, strain ard1, hits give low values 0.891 | locus YHR027C, strain rpn1, hits give low values 0.989 | locus YHR030C, strain SLT2, hits give low values 0.994 and 1.02 | locus YHR079C, strain IRE1 (second series), hits give low values 0.986 | locus YHR079C, strain IRE1, hits give low values 1.03 | locus YHR094C, strain hxt1, hits give low values 0.998 | locus YHR129C, strain ARP1, hits give low values 1 | locus YHR142W, strain chs7, hits give low values 0.957 | locus YHR200W, strain rpn10, hits give low values 0.992 | locus YIL066C, strain RNR3, hits give low values 0.978 | locus YIL073C, strain SPO22, hits give low values 1.05 | locus YIL125W, strain kgd1, hits give low values 0.97 | locus YIR030C, strain dcg1, hits give low values 0.986 | locus YJL092W, strain hpr5, hits give low values 0.987 | locus YJL095W, strain BCK1 (second series), hits give low values 0.965 | locus YJL095W, strain BCK1, hits give low values 0.98 and 1.02 | locus YJL115W, strain asf1, hits give low values 0.957 | locus YJL129C, strain trk1, hits give low values 1.06 | locus YJL134W, strain LCB3, hits give low values 0.985 | locus YJL154C, strain vps35, hits give low values 0.97 | locus YJL164C, strain tpk1, hits give low values 0.964 | locus YJL166W, strain qcr8, hits give low values 0.984 | locus YJL168C, strain set2, hits give low values 0.996 | locus YJL187C, strain SWE1 (second series), hits give low values 1 | locus YJR043C, strain POL32, hits give low values 1.02 | locus YJR066W, strain TOR1, hits give low values 0.972 | locus YJR075W, strain HOC1, hits give low values 1 | locus YKL009W, strain mrt4, hits give low values 0.96
